Assay [1] deals with Neuropilin-2 / VEGF-C interaction (human). The assay is described as follows: small molecules blocking Neuropilin-2/VEGF-C interaction – biochemical, microplate binding format, z-score (AID 743281). To be noted: microplate NRP2/VEGF-C binding assay; hits give low values.
A further assay deals with F380Y/beta4. The assay is described as follows: BK channel mutant inhibitors and activators – cell-based, U2OS BacMam, thallium flux, beta subunits, selectivity assay, profiling panel (AID 1259406;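 active = thallium flux through the channel raised or lowered by more than 3 SD from vehicle-only wells, actives on both sides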;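 note: initial slope of Thallos dye fluorescence rise after thallium is added; log ratio against the mean of 0.3% DMSO vehicle wells on the same plate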). The note with it: U2OS BacMam BK variants, at 30 µM.
Assay [2] concerns the target Calcium-activated potassium channel subunit alpha-1 (Homo sapiens) + Leucine-rich repeat-containing protein 26 (Homo sapiens) (UniProt Q12791+Q2I0M4). The assay is described as above. To be noted: U2OS BacMam BK variants, F380Y/Slo1WT/gamma1, at 30 µM.
For a further assay, the system named is R275C/beta4. Described as above. The note with it: U2OS BacMam BK variants, at 30 µM.
A short description of assay [3]: signal quenchers or enhancers, Cy5 substrate/SSB – biochemical, NIH Clinical Collection, E. coli SSB, artefact control for HCV NS3 helicase inhibitor project (AID 743268). To be noted: Cy5-oligo bound E. coli SSB, fluorescence interference.
Assay [4] concerns Hepatitis C virus NS3 helicase. The assay is described as follows: blockers of NS3h binding to DNA – biochemical, fluorescence polarization, NIH Clinical Collection, primary screen (AID 743270). To be noted: NS3 helicase binding to Cy5-dT15 DNA, hits give high values, concentration not given here. For orientation: Polarisation of emitted light reports the rotation of a fluorescent probe.

Assay [5] deals with Single-stranded DNA-binding protein (Escherichia coli (strain K12)) (UniProt P0AGE0). The assay is described as follows: SSB-ssDNA binding inhibitors – biochemical, fluorescence polarization, NIH Clinical Collection, counter-screen for HCV NS3 helicase inhibitor project (AID 743271; in the data active = inhibition above about 28%). The note with it: E. coli SSB-DNA binding, hits give high values, concentration not given here.
Assay [6] in a line: compounds distorting NS3 helicase fluorescence signal – biochemical, NIH Clinical Collection, artefact control for HCV NS3 helicase inhibitor project (AID 743272).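 Note: HCV NS3 helicase with a Cy5 labelled single stranded DNA probe.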 To be noted: fluorescence interference counterscreen, HCV NS3 helicase assay; hits give low values. Background: Counterscreens check selectivity or assay interference.
Assay [7] relates to Aerobactin synthetase IucA (Klebsiella pneumoniae). The assay is described as follows: inhibition of K. pneumoniae IucA enzyme – biochemical, Tocris library, absorbance (AID 1345561).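 Note: 100% = enzyme without compound and 0% = no enzyme.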 To be noted: purified IucA enzyme assay, absorbance (OD) read-out; hits give low values;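 tested at 8 µM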.
Assay [8] in a line: viability loss in pontine glioma line – cell-based, SU-DIPG-XVII, MIPE5.0, CellTiter-Glo, qHTS, dose response (AID 1347060; cut-off not given, nearly all actives have AC50 up to about 26 µM). The note with it: CellTiter-Glo ATP luminescence. (In general: ATP-based viability assays read luminescence as a measure of living cells.)
Assay [9] is described as follows: JHH-DIPG-1 glioma cell viability, MIPE5.0 library, CellTiter-Glo luminescence, qHTS (AID 1347067; cut-off not given, nearly all actives have AC50 up to about 26 µM;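 note: cells exposed to compound for 48 hours before readout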). To be noted: JHH-DIPG-1 glioma viability, CellTiter-Glo ATP luminescence.
Assay [10] in a line: growth inhibition of DIPG cells – cell-based, MIPE5.0 library, qHTS (AID 1347068; cut-off not given, nearly all actives have IC50 up to about 30 µM). To be noted: SU-DIPG-XXV viability.
The nature of assay [11]: viability loss in pontine glioma line – cell-based, SU-DIPG-XIII, MIPE4.0, CellTiter-Glo, qHTS, dose response (AID 1347061; cut-off not given, nearly all actives have AC50 up to about 37 µM;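 note: cells exposed to compound for 48 hours before readout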). The note with it: CellTiter-Glo ATP luminescence.
A short description of assay [12]: viability loss in pontine glioma line – cell-based, JHH-DIPG-1, MIPE4.0, CellTiter-Glo, qHTS, dose response (AID 1347062; cut-off not given, nearly all actives have AC50 up to about 27 µM). The note with it: JHH-DIPG-1 viability, CellTiter-Glo ATP luminescence.
The nature of assay [13]: viability loss in pontine glioma line – cell-based, SU-DIPG-IV, MIPE4.0, CellTiter-Glo, qHTS, dose response (AID 1347063; cut-off not given, nearly all actives have AC50 up to about 30 µM;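 note: compound exposure lasted 48 hours before the viability readout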). The note with it: CellTiter-Glo ATP luminescence.
The nature of assay [14]: growth inhibition of DIPG cells – cell-based, MIPE4.0 library, CellTiter-Glo luminescence, qHTS (AID 1347066; cut-off not given, nearly all actives have AC50 up to about 30 µM;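 note: cells exposed to compound for 48 hours before readout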). To be noted: SU-DIPG-VI viability, CellTiter-Glo ATP luminescence.

This is an account of results in PubChem BioAssay.

The structures appear in SMILES notation. A number with no mark means an inactive call. Inconclusive results are not listed. Active and inactive are the calls of the source. Unless noted, the rule behind the calls is not given here.

Sequence of Calcium-activated potassium channel subunit alpha-1 (Homo sapiens) + Leucine-rich repeat-containing protein 26 (Homo sapiens) (Q2I0M4 whole entry, looked up, one chain of several): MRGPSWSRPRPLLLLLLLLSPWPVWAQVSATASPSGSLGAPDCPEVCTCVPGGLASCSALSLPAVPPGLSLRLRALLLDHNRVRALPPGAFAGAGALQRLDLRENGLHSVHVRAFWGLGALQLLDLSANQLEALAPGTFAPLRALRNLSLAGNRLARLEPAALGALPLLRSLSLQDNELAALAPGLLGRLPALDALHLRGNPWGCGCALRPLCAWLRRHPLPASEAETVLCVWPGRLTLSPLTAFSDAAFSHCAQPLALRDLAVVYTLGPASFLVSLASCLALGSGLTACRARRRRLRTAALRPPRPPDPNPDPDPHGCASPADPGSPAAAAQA

`COc1cccc([C@@]2(O)CCCC[C@@H]2CN(C)C)c1`: the z-score in assay [1] was 0.404. The figures for the log fold change Tl+ flux (in the assay on F380Y/beta4; in assay [2]; in the assay with R275C/beta4) were -0.0244, -0.0312 and -0.00931, respectively.
The term inhibition denotes the drop in the measured response relative to a control, in per cent. In the case of `CCN(CC)CCOC(=O)C(O)(c1ccccc1)c1ccccc1`, the fluorescence ratio is 0.99 in assay [3] and 0.98 in [6]. In addition, the inhibition in assay [4] was -1.19%; in [5] it was -0.87%. Further, the z-score in assay [1] is 0.28. In addition, the log fold change Tl+ flux is 0.0464 with F380Y/beta4, -0.0223 in [2] and 0.00187 in the assay with R275C/beta4.
For `CC[C@]1(O)CC[C@H]2[C@@H]3CCC4=CCCC[C@@H]4[C@H]3CC[C@@]21C`, the fluorescence ratio in assay [3] and in [6] was 1.02 in each case. The inhibition in assay [4] was -2.77%; in assay [5], 1.44%. Further, the log fold change Tl+ flux was -0.128 (active) with F380Y/beta4, 0.141 (active) in assay [2] and 0.243 (active) with R275C/beta4.
In general, remaining activity refers to the signal under treatment as a percentage of the control signal. On to `O=C(O)C(Cl)Cl`, for which the fluorescence ratio in assay [3] was 0.97; in [6], 0.96. The inhibition is -0.4% in assay [4] and 0.67% in assay [5]. The z-score in assay [1] is 0.208. For the same molecule, the remaining activity in assay [7] is 99.4%. The log fold change Tl+ flux in the assay with F380Y/beta4 was -0.0155; in assay [2], -0.0139; in the assay on R275C/beta4, -0.0167.
As to `CCOC(=O)c1cncn1C(C)c1ccccc1` (stereo not given), the log fold change Tl+ flux in the assay on F380Y/beta4 is 0.0301; in [2], -0.00742; in the assay with R275C/beta4, -0.000383.
On to `NN=C(N)N`, for which, in assay [7], the remaining activity is 98%. The molecule was called inactive in [8], in assay [9] and in assay [10].
In the case of `CN1C(=O)CN=C(c2ccccc2)c2cc([N+](=O)[O-])ccc21`, the fluorescence ratio in assay [3] was 1.07; in [6], 1.04. In addition, the inhibition in assay [4] was 5.94%; in assay [5], 1.44%. The z-score in assay [1] is -0.553. For the same molecule, the log fold change Tl+ flux in the assay with F380Y/beta4 is 0.0228; in assay [2], -0.000886; in the assay on R275C/beta4, 0.0115.
For the molecule `c1ccc2c(c1)OCC(C1=NCCN1)O2` (stereo not given), the remaining activity in assay [7] was 99.1%.
For `C[N+]1(CCC(C(N)=O)(c2ccccc2)c2ccccc2)CCCCC1`, the results for the fluorescence ratio in assay [3] and in assay [6] were 1.01 and 0.95, respectively. Also, the inhibition in [4] was -1.98%; in assay [5], -0.1%. Besides, the z-score in assay [1] is -0.188. Moreover, the log fold change Tl+ flux is -0.00383 with F380Y/beta4, 0.0152 in assay [2] and -0.0252 in the assay on R275C/beta4.
With `COc1cc(N)c(Cl)cc1C(=O)NC1CN2CCC1CC2` (stereo not given), the fluorescence ratio was 0.94 in assay [3] and 0.87 in assay [6]. Besides, the inhibition in assay [4] was -2.77%; in [5], 9.91%. The z-score in assay [1] is -0.38. Also, the remaining activity in [7] was 124%.
On to `CNCC(O)c1ccc(O)cc1` (stereo not given), for which the fluorescence ratio is 0.99 in assay [3] and 0.96 in assay [6]. Further, the inhibition is -1.09% in assay [4] and -0.39% in assay [5]. Besides, the z-score in assay [1] was -0.502. Besides, the molecule was called inactive in assay [8], in [11], in assay [12], in assay [13], in [14] and in [9]. In addition, the molecule was called inactive in [10]. Further, the log fold change Tl+ flux in the assay with F380Y/beta4 was -0.01; in [2], 0.0291; in the assay on R275C/beta4, -0.013.
Take `C=C1C[C@@H]2[C@H](CC[C@]3(C)C(=O)CC[C@@H]23)[C@@]2(C)C=CC(=O)C=C12`: the fluorescence ratio in assay [3] was 1.07; in [6] it was 1.05. In addition, the inhibition was 2.77% in assay [4] and 2.98% in [5]. For the same molecule, the outcome in assay [8], in [11], in assay [12], in [14] and in assay [9] was inactive. The log fold change Tl+ flux with F380Y/beta4 was 0.013; in [2], 0.0186; with R275C/beta4 it was 0.0226.
As for `NP(N)(=O)NC(=O)c1ccc(F)cc1`, the remaining activity in assay [7] is 91.8%.
Turning to `CN1C(=O)COc2c(C(=O)NC3CN4CCC3CC4)cc(Cl)cc21` (stereo not given), the fluorescence ratio in [3] is 1.03; in assay [6] it was 1.02. Moreover, the values for the inhibition in assay [4] and in assay [5] were 2.77% and 3.75%, respectively. For the same molecule, in assay [1], the z-score is 0.29. For the same molecule, the molecule was classed as inactive in assay [8], in assay [11], in [12], in assay [13] and in assay [10]. Moreover, the log fold change Tl+ flux in the assay on F380Y/beta4 is 0.0243; in assay [2] it was 0.0336; in the assay on R275C/beta4 it was -0.016.
In the case of `Oc1cc(Cl)ccc1Oc1ccc(Cl)cc1Cl`, the fluorescence ratio is 1.01 in assay [3] and 0.91 in [6]. In addition, the results for the inhibition in assay [4] and in assay [5] were 2.27% and -0.48%, respectively. The log fold change Tl+ flux in the assay on F380Y/beta4 is -0.429 (active); in [2], -0.0387; in the assay on R275C/beta4, 0.0409.
For `NC1=NC(=O)C(c2ccccc2)O1` (stereo not given), the fluorescence ratio is 1.02 in assay [3] and 0.93 in [6]. Further, the inhibition in assay [4] was 2.77%; in assay [5], 1.44%. In assay [1], the z-score is -1.08. The log fold change Tl+ flux was 0.00709 with F380Y/beta4, -0.0447 in assay [2] and -0.0245 in the assay on R275C/beta4.
For `CC(C)NCC(O)c1ccc(N)c(C#N)c1` (stereo not given), in assay [7], the remaining activity was 122%.
